Hits are enriched below; roughly 11% of the tested compounds scored in any of these assays.
hNpr1 antagonist: human Npr1 receptor antagonism; Potency, µM (top dose mostly 46.3 µM), for the others: at the top dose activity change, negative = inhibition, actives largely listed as inhibitors; P16066; actives 1.6% (n = 76,000); HEK293 hNpr1 GloSensor cGMP, ANP-stimulated luminescence; calls by dose curve; note: nearly all actives have a fitted effect of over 60% in size
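HEK293 cells stably expressing human Npr1 and cGMP GloSensor pGS-40F, loaded 2 h with 2% GloSensor reagent, given compound 30 min at room temperature. Luminescence read before and 20 min after 0.1 nM hNppA.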
FLuc inh: Photinus pyralis luciferase inhibition | purified P. pyralis luciferase, luminescence, biochemical | Potency, µM (series often up to 115 µM), hits mostly inhibitors | P08659 | actives 2.5% (n = 76,000); note: nearly all actives have a fitted effect of over 65% in size
Target sequence (P08659 whole entry, looked up): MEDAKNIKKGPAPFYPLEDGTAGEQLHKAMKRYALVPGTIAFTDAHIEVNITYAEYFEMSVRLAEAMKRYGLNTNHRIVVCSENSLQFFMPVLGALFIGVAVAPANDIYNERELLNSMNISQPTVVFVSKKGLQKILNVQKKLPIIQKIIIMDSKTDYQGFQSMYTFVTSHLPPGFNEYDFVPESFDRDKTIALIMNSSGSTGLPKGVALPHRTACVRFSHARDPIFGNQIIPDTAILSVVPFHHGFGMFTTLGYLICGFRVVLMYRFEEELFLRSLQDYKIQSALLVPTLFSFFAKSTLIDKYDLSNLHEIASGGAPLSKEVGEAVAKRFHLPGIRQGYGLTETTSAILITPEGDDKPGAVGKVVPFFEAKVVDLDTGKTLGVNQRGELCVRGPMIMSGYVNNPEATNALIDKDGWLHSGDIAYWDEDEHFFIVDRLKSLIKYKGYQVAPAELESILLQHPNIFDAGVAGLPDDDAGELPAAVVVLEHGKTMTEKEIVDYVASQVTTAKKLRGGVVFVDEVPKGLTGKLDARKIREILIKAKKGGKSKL
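FLuc 10nM, D-luciferin 10uM, ATP 10uM, Mg acetate 10mM, Tris acetate pH 7.5, Tween/BSA; cpd qHTS; enzyme added last; CCD luminescence.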
NIH3T3 tox: kills NIH 3T3 cells. NIH 3T3 viability, CellTiter-Glo ATP luminescence, 48-72 h. Potency, µM (highest dose often 96.7 µM), for inactives: at the highest dose activity change, negative = cytotoxicity, usual class: inhibitors. actives 4.3% (n = 94,000); note: nearly all actives have a fitted effect of over 55% in size
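Cells were seeded at 400 per well, treated with pin-transferred compound, and kept 48 or 72 hr at 37 °C before CellTiter-Glo addition and luminescence imaging of cellular ATP.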
HEK293 tox: cytotoxic compounds in HEK 293 cells; HEK 293 viability, ATP luminescence (CellTiter-Glo), 48-72 h; Potency, µM (top dose mostly 115 µM), inactives show at the top dose activity change, negative = cytotoxicity, most hits filed as inhibitors; actives 6.6% (n = 94,000); note: nearly all actives have a fitted effect of over 60% in size
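Cytotoxicity was scored by loss of ATP-coupled luminescence (CellTiter-Glo) in HEK 293 cells. Compound treatment ran 48 or 72 hr at 37 degree Celsius, 5% CO2, 95% humidity.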
Active calls of the source: *; i = inactive; u = inconclusive; x = no result given; [ ] = dose if it differs, or a comment. Unless noted, calls come from the whole dose curve; as a rule, active = well fitted curve in the direction sought with a large enough effect; inconclusive = small, poorly fitted or top-dose-only effect, or another doubt; inactive = no such curve, though single readings can be large; an effect the other way counts as inactive or inconclusive. % is set by controls: 0 for no effect and ±100 for the full control effect; potency is the fitted concentration of half-maximal effect.

SMILES	hNpr1 antagonist	FLuc inh	NIH3T3 tox	HEK293 tox
O=C(Nc1nc2ccccc2s1)C1CC(=O)N(c2n[nH]c3cccc(F)c23)C1 (centres undefined)	-15%	i	25µM*	13µM*
O=c1c2c(CO)c(-c3ccc(F)cc3)nn2ccn1Cc1ccccc1F	u	i	-16%	u
O=C(O)CCC(=O)N1Cc2ccccc2CC2(CCCCN2CCc2ccccc2)C1 (centres undefined)	x	x	i	i
COc1ccc(CN2C(=O)[C@@H]3C[C@@H](CN3Cc3ccc(S(C)(=O)=O)cc3)Oc3ccccc32)cc1	-2%	i	u	u
O=C(Cc1ccc(F)cc1)N1CCC2(CC1)CC(c1cccc(C(F)(F)F)c1)=NO2	x	x	40µM*	50µM*
Fc1ccc(CN2CCOC[C@H]2c2ncc(-c3cccc(Cl)c3)[nH]2)cc1	u	i	71µM*	u
CCN(C(=O)c1cc(-c2ccccc2C(F)(F)F)nc2c1cnn2C)c1ccccc1	x	x	u	25µM*
O=C(Nc1cccc2ccccc12)O[C@@H]1CO[C@H]2[C@@H]1OC[C@@H]2NC(=O)c1ccco1	-6%[70.6 µM]	i	-15%[138 µM]	-19%[172 µM]
CCC(c1cccnc1)N(C)C(=O)c1cc(COc2ccccc2)[nH]n1 (centres undefined)	-1%	i	-15%	79µM*
O=C1NCc2ccccc2CC12CCN(Cc1ccc(-c3ccccc3)cc1)CC2	x	x	25µM*	32µM*
Cc1ccc(C2=NC3(CCN(C(=O)c4ccccc4Cl)CC3)ON2)cc1	u	32µM*	-26%	-25%
COc1ccc(C(=O)NCCC2CCN(C(=O)Nc3cccc(F)c3)CC2)cc1	x	x	-25%	-15%
CN1CCC2(C1)CN(CC1CC1)c1ccc(C(=O)NC3CCCCC3)cc12 (centres undefined)	0%[70.6 µM]	i	79µM*	89µM*
Cc1ccc(CN2C(=O)NC3(CCCN(C(=O)c4ccc(F)c(Cl)c4)C3)C2=O)cc1 (centres undefined)	-4%	i	u	u
COCCN1CCN(C[C@@H]2C=C(C)[C@H](Cc3nnc(COc4ccc(F)cc4)o3)C[C@H]2C(C)C)CC1	-8%	i	u	-33%
O=C(C1CCCC1)N1CC2(CCCN(Cc3ccc(Cl)cc3)C2)Cc2ccccc21 (centres undefined)	x	x	u	40µM*
O=c1c2c(n(Cc3ccccc3)n1-c1ccccc1)CN(Cc1ccc3c(c1)CCO3)CC2	u	i	u	u
COCCN1C[C@H]2COc3ccccc3[C@H]2N(C(=O)COc2ccccc2)CCC1=O	x	x	u	-13%
COc1cccc(C(=O)N2[C@@H]3CC[C@H]2CC(NC(=O)c2cnc(C)cn2)C3)c1C (some centres undefined)	-2%	i	-12%	-23%
COc1ccc(Cn2c(=O)c(C(=O)Nc3ccc(F)cc3)nc3cccnc32)cc1	x	x	-12%	i
Cc1cc(C)cc(C(=O)NC(Cc2ccccc2)C(=O)N2CCN(c3ccccn3)CC2)c1 (centres undefined)	-7%	i	u	u
CC(C)Oc1ccc(CN2CCC(CO)(CN3CCCC3)CC2)cc1Cl	-3%	i	32µM*	25µM*
COc1ccc(CC(=O)NC2CCN(c3ccc4nnc(C5CC5)n4n3)CC2)cc1	x	x	u	-29%
COc1cccc(-c2ccc(C(=O)N3CCC(NC(=O)NC4CCCC4)CC3)cc2)c1	x	x	-32%	-23%
Cc1ccc(-c2cn3c(n2)CO[C@@H](CNCc2ccc(-c4ccccn4)cc2)C3)cc1	u	35µM*	40µM*	35µM*
SMILES	hNpr1 antagonist	FLuc inh	NIH3T3 tox	HEK293 tox
CC(C)c1nccn1CCCNC(=O)c1ccc(N2CCCCCC2)nc1	-11%	i	u	79µM*
CCc1nc2c(c(-c3ccc(Cl)cc3)n1)CN(C(=O)CCl)CC2	-16%	i	22µM*	u
Cc1ccc2nc(NC(=O)C3CC(=O)N(c4n[nH]c5ccccc45)C3)sc2c1 (centres undefined)	-1%	i	32µM*	40µM*
O=C(NC1CC1)c1ccccc1OCC1CCCN(CC2=Cc3ccccc3OC2)C1 (centres undefined)	u	i	u	40µM*
O=C(c1ccc2c(c1)OCO2)N1CCC2(CC1)N=C(c1ccccc1)NO2	-5%	40µM*	-20%	-9%
Oc1ccccc1CN1CCOC[C@H]1c1ncc(-c2ccc(F)cc2F)[nH]1	-25%[70.6 µM]	i	u	79µM*
O=C(C1CCCN1C(=O)NC1CCCC1)N1CCC(N2Cc3ccccc3C2=O)CC1 (centres undefined)	x	x	-11%	2%
Cc1ccc(C(=O)N2CCC3(CC2)N=C(c2ccc(C)cc2)NO3)cc1	-24%	35µM*	-29%	-17%
CC(C)OC(=O)N1CCC(Oc2ccc3c(cnn3CCC(=O)O)c2)CC1	1%[70.6 µM]	i	u	4%[172 µM]
CC1(c2noc(-c3ccccn3)n2)CCN(C(=O)CCC(=O)N2CC(=O)Nc3ccccc32)CC1	1%	i	3%	11%
O=c1[nH]c(N2CCOCC2)nc2c1CCN(Cc1ccc(F)cc1F)CC2	0%	i	-18%	-6%
COc1ccc(NC2=N[C@H]3[C@@H](O)[C@H](O)C[C@H](C(=O)NCc4ccccc4OC)[C@H]3S2)cc1	0%	i	0%	i
O=C1N(C2CCCCC2)C[C@H]2CN(S(=O)(=O)c3ccc(F)cc3)CCN12	-2%[70.6 µM]	i	35µM*	u
O=C(NCc1cccs1)C1CCCN(Cc2cccc(-c3ccc(F)cc3F)c2)C1 (centres undefined)	x	x	u	45µM*
CCOc1ccc(C(=O)Nc2ccc3c(c2)CCC(=O)N3CC(C)C)cc1	u	i	u	28µM*
O=C([C@@H]1CCCN1c1nccc(Nc2ccccc2Cl)n1)N1CCN(Cc2ccccc2)CC1	x	x	45µM*	u
COc1ncccc1Nc1cnc2ccc(N(C)Cc3ccc(F)cc3)nn12	u	i	u	45µM*
O=C(c1ccccc1)N1CCCC2(CN[S+](=O)([O-])c3cccnc3N2)C1 (centres undefined)	x	x	4%	u
Cc1nc(CN2C(=O)OC3(CCN(C(=O)c4scnc4C)CC3)C2(C)c2ccccc2)cs1 (centres undefined)	-1%	i	28µM*	-14%
COc1ccc(NC(=O)c2cc(-c3ccc[nH]3)n[nH]2)c(OC)c1	-17%	20µM*	-25%	u
COc1ccccc1-c1cnc(NC(=O)c2cccnc2)c2c1CCO2	5%[70.6 µM]	i	u	-58%[172 µM]

Screens: PubChem, National Center for Advancing Translational Sciences (NCATS)
